In PubChem BioAssay AID1159580 (chemical genetic matrix, 2015):
Among all 5,500 compounds or so, about 2,000 (36%) were called active. Inconclusive results (about 18%) are left out. No stated cut-off is given here; in the data, active means normalized growth mostly below about 0.91 (no sharp cut-off); inconclusive means no clear call, values can overlap the other calls; inactive means mostly above about 0.92. Some of the results follow.

Assay: chemical genetic growth profiling, strain panel (AID 1159580);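 further: tested at 20 µM; growth read once vehicle control cultures reached saturation at 30 °C; 1 = growth at the plate median or of vehicle wells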
Conditions: S. cerevisiae deletion strains, growth OD

Measured: normalized growth

O=C(O)c1c2ccccc2cc2ccccc12
active: locus YDR195W, strain ref2 1.26 [resistant]
inactive: locus YAL013W, strain DEP1, stronger effect = lower value 1.02 | locus YAL021C, strain ccr4, stronger effect = lower value 0.973 | locus YAL026C, strain drs2, stronger effect = lower value 1.02 | locus YAL030W, strain snc1, stronger effect = lower value 0.99 | locus YBL061C, strain skt5, stronger effect = lower value 1 | locus YBR009C, strain hhf1, stronger effect = lower value 0.989 | locus YBR021W, strain FUR4, stronger effect = lower value 0.967 | locus YBR023C, strain chs3, stronger effect = lower value 1.01 | locus YBR171W, strain sec66, stronger effect = lower value 0.994 | locus YBR229C, strain ROT2, stronger effect = lower value 1.02 | locus YBR231C, strain swc5, stronger effect = lower value 1.01 | locus YBR279W, strain paf1, stronger effect = lower value 0.959 | locus YCL011C, strain gbp2, stronger effect = lower value 0.998 | locus YCL016C, strain dcc1, stronger effect = lower value 1.01 | locus YCL029C, strain bik1, stronger effect = lower value 0.992 | locus YCL061C, strain MRC1, stronger effect = lower value 1 | locus YCL069W, strain vba3, stronger effect = lower value 1.01 | locus YCR088W, strain abp1, stronger effect = lower value 0.996 | locus YDL005C, strain med2, stronger effect = lower value 0.99 | locus YDL035C, strain GPR1, stronger effect = lower value 1 | locus YDL040C, strain nat1, stronger effect = lower value 0.991 | locus YDL074C, strain BRE1, stronger effect = lower value 1.03 | locus YDL101C, strain DUN1, stronger effect = lower value 1.02 | locus YDL134C, strain PPH21, stronger effect = lower value 1.01 | locus YDL185W, strain tfp1, stronger effect = lower value 0.953 | locus YDL192W, strain arf1, stronger effect = lower value 0.98 | locus YDR001C, strain nth1, stronger effect = lower value 0.991 | locus YDR069C, strain doa4, stronger effect = lower value 0.991 | locus YDR101C, strain arx1, stronger effect = lower value 0.983 | locus YDR137W, strain rgp1, stronger effect = lower value 0.965 | locus YDR150W, strain NUM1, stronger effect = lower value 1.02 | locus YDR159W, strain sac3, stronger effect = lower value 1.03 | locus YDR162C, strain NBP2, stronger effect = lower value 1.03 | locus YDR297W, strain sur2, stronger effect = lower value 0.99 | locus YDR318W, strain mcm21, stronger effect = lower value 0.976 | locus YDR334W, strain swr1, stronger effect = lower value 1 | locus YDR335W, strain msn5, stronger effect = lower value 1 | locus YDR388W, stronger effect = lower value 0.98 | locus YDR392W, strain spt3, stronger effect = lower value 0.906 | locus YDR502C, strain sam2, stronger effect = lower value 0.986 | locus YEL003W, strain gim4, stronger effect = lower value 0.994 | locus YEL037C, strain rad23, stronger effect = lower value 1.01 | locus YEL061C, strain CIN8 (second series), stronger effect = lower value 0.993 | locus YEL061C, strain CIN8, stronger effect = lower value 1.01 | locus YER015W, strain faa2, stronger effect = lower value 1.01 | locus YER016W, strain bim1, stronger effect = lower value 1.01 | locus YER110C, stronger effect = lower value 0.964 | locus YER111C, strain swi4, stronger effect = lower value 0.997 | locus YER155C, strain BEM2 (second series), stronger effect = lower value 1.01 | locus YER155C, strain BEM2, stronger effect = lower value 1.01 | locus YER167W, strain BCK2, stronger effect = lower value 1.02 | locus YFR010W, strain ubp6, stronger effect = lower value 1.01 | locus YGL078C, strain dbp3, stronger effect = lower value 0.969 | locus YGL086W, strain mad1, stronger effect = lower value 0.984 | locus YGL167C, strain pmr1, stronger effect = lower value 1 | locus YGL173C, strain kem1, stronger effect = lower value 0.996 | locus YGL227W, strain vid30, stronger effect = lower value 1 | locus YGL240W, strain doc1, stronger effect = lower value 0.964 | locus YGL248W, strain PDE1, stronger effect = lower value 1.02 | locus YGL253W, strain hxk2, stronger effect = lower value 1.01 | locus YGR078C, strain PAC10, stronger effect = lower value 1.01 | locus YGR135W, strain pre9, stronger effect = lower value 0.971 | locus YGR229C, strain SMI1, stronger effect = lower value 1.02 | locus YGR252W, strain gcn5, stronger effect = lower value 0.955 | locus YHR013C, strain ard1, stronger effect = lower value 0.926 | locus YHR027C, strain rpn1, stronger effect = lower value 1.01 | locus YHR030C, strain SLT2, stronger effect = lower value 1.01 | locus YHR079C, strain IRE1 (second series), stronger effect = lower value 0.989 | locus YHR094C, strain hxt1, stronger effect = lower value 0.987 | locus YHR129C, strain ARP1, stronger effect = lower value 1.02 | locus YHR142W, strain chs7, stronger effect = lower value 0.987 | locus YHR200W, strain rpn10, stronger effect = lower value 0.977 | locus YIL066C, strain RNR3, stronger effect = lower value 0.981 | locus YIL073C, strain SPO22, stronger effect = lower value 0.924 | locus YIL125W, strain kgd1, stronger effect = lower value 0.959 | locus YIR030C, strain dcg1, stronger effect = lower value 0.987 | locus YJL092W, strain hpr5, stronger effect = lower value 1.01 | locus YJL095W, strain BCK1 (second series), stronger effect = lower value 0.988 | locus YJL095W, strain BCK1, stronger effect = lower value 1 | locus YJL115W, strain asf1, stronger effect = lower value 0.997 | locus YJL129C, strain trk1, stronger effect = lower value 1 | locus YJL134W, strain LCB3, stronger effect = lower value 1.01 | locus YJL154C, strain vps35, stronger effect = lower value 0.988 | locus YJL164C, strain tpk1, stronger effect = lower value 0.969 | locus YJL166W, strain qcr8, stronger effect = lower value 0.973 | locus YJL168C, strain set2, stronger effect = lower value 0.971 | locus YJL187C, strain SWE1 (second series), stronger effect = lower value 1.01 | locus YJL187C, strain SWE1, stronger effect = lower value 0.985
